Where “and” joins values, the source holds several entries; their conditions need not be identical. Identical values can stand only once. Among all 5,500 compounds or so, about 2,000 (36%) were called active. Roughly 18% stayed inconclusive and do not appear here. Rule as the data show it: active = normalized growth mostly below about 0.91 (no sharp cut-off); inconclusive = no clear call, values can overlap the other calls; inactive = mostly above about 0.92. This is one part of the list.
Test: chemical genetic growth profiling, strain panel (AID 1159580);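 also: tested at 20 µM; growth read once vehicle control cultures reached saturation at 30 °C; 1 = growth at the plate median or of vehicle wells; lower values mean less growth of the strain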
Details: S. cerevisiae deletion strains, growth OD

Measured: normalized growth

OC[C@H]1O[C@@H](Oc2ccc(O)cc2)[C@H](O)[C@@H](O)[C@@H]1O
inactive: locus YAL013W, strain DEP1, stronger effect = lower value 1.02 | locus YAL021C, strain ccr4, stronger effect = lower value 0.993 | locus YAL026C, strain drs2, stronger effect = lower value 1.02 | locus YAL030W, strain snc1, stronger effect = lower value 1.01 | locus YBL061C, strain skt5, stronger effect = lower value 1.02 | locus YBR009C, strain hhf1, stronger effect = lower value 1.02 | locus YBR021W, strain FUR4, stronger effect = lower value 0.988 | locus YBR023C, strain chs3, stronger effect = lower value 1.01 | locus YBR171W, strain sec66, stronger effect = lower value 1.01 | locus YBR229C, strain ROT2, stronger effect = lower value 1.02 | locus YBR231C, strain swc5, stronger effect = lower value 1 | locus YBR279W, strain paf1, stronger effect = lower value 1.01 | locus YCL011C, strain gbp2, stronger effect = lower value 1.01 | locus YCL016C, strain dcc1, stronger effect = lower value 0.992 | locus YCL029C, strain bik1, stronger effect = lower value 1.04 | locus YCL069W, strain vba3, stronger effect = lower value 1.01 | locus YCR088W, strain abp1, stronger effect = lower value 1.02 | locus YDL005C, strain med2, stronger effect = lower value 1.01 | locus YDL035C, strain GPR1, stronger effect = lower value 1 | locus YDL040C, strain nat1, stronger effect = lower value 1 | locus YDL074C, strain BRE1, stronger effect = lower value 1.03 | locus YDL101C, strain DUN1, stronger effect = lower value 1.02 | locus YDL134C, strain PPH21, stronger effect = lower value 1.02 | locus YDL185W, strain tfp1, stronger effect = lower value 1.02 | locus YDL192W, strain arf1, stronger effect = lower value 1.03 | locus YDR001C, strain nth1, stronger effect = lower value 1 | locus YDR069C, strain doa4, stronger effect = lower value 1.01 | locus YDR101C, strain arx1, stronger effect = lower value 1.01 | locus YDR137W, strain rgp1, stronger effect = lower value 1.02 | locus YDR159W, strain sac3, stronger effect = lower value 1.05 | locus YDR162C, strain NBP2, stronger effect = lower value 1.03 | locus YDR195W, strain ref2 1 | locus YDR297W, strain sur2, stronger effect = lower value 1 | locus YDR318W, strain mcm21, stronger effect = lower value 1.02 | locus YDR334W, strain swr1, stronger effect = lower value 1 | locus YDR335W, strain msn5, stronger effect = lower value 1.02 | locus YDR388W, stronger effect = lower value 1.01 | locus YDR392W, strain spt3, stronger effect = lower value 1.02 | locus YDR502C, strain sam2, stronger effect = lower value 1.01 | locus YEL003W, strain gim4, stronger effect = lower value 1.01 | locus YEL037C, strain rad23, stronger effect = lower value 0.999 | locus YEL061C, strain CIN8 (second series), stronger effect = lower value 1.01 | locus YEL061C, strain CIN8, stronger effect = lower value 1.01 | locus YER015W, strain faa2, stronger effect = lower value 1.01 | locus YER016W, strain bim1, stronger effect = lower value 1.01 | locus YER110C, stronger effect = lower value 1.03 | locus YER111C, strain swi4, stronger effect = lower value 1.01 | locus YER155C, strain BEM2 (second series), stronger effect = lower value 1.03 | locus YER155C, strain BEM2, stronger effect = lower value 0.999 | locus YER167W, strain BCK2, stronger effect = lower value 1.01 | locus YFR010W, strain ubp6, stronger effect = lower value 1.01 | locus YGL078C, strain dbp3, stronger effect = lower value 1.03 | locus YGL086W, strain mad1, stronger effect = lower value 1.01 | locus YGL167C, strain pmr1, stronger effect = lower value 1.02 | locus YGL173C, strain kem1, stronger effect = lower value 1.02 | locus YGL227W, strain vid30, stronger effect = lower value 1.01 | locus YGL240W, strain doc1, stronger effect = lower value 1.02 | locus YGL248W, strain PDE1, stronger effect = lower value 1.01 | locus YGL253W, strain hxk2, stronger effect = lower value 1.03 | locus YGR078C, strain PAC10, stronger effect = lower value 1.03 | locus YGR135W, strain pre9, stronger effect = lower value 1.03 | locus YGR252W, strain gcn5, stronger effect = lower value 1.02 | locus YHR013C, strain ard1, stronger effect = lower value 1.02 | locus YHR027C, strain rpn1, stronger effect = lower value 1.01 | locus YHR030C, strain SLT2, stronger effect = lower value 1 and 0.962 | locus YHR079C, strain IRE1 (second series), stronger effect = lower value 1.02 | locus YHR079C, strain IRE1, stronger effect = lower value 0.973 | locus YHR094C, strain hxt1, stronger effect = lower value 1.02 | locus YHR129C, strain ARP1, stronger effect = lower value 1.01 | locus YHR142W, strain chs7, stronger effect = lower value 1.01 | locus YHR200W, strain rpn10, stronger effect = lower value 1.02 | locus YIL066C, strain RNR3, stronger effect = lower value 1.01 | locus YIL073C, strain SPO22, stronger effect = lower value 1.08 | locus YIL125W, strain kgd1, stronger effect = lower value 1.02 | locus YIR030C, strain dcg1, stronger effect = lower value 1.01 | locus YJL092W, strain hpr5, stronger effect = lower value 1.01 | locus YJL095W, strain BCK1 (second series), stronger effect = lower value 1 | locus YJL095W, strain BCK1, stronger effect = lower value 1.04 and 0.973 | locus YJL115W, strain asf1, stronger effect = lower value 1 | locus YJL129C, strain trk1, stronger effect = lower value 1.03 | locus YJL134W, strain LCB3, stronger effect = lower value 1 | locus YJL154C, strain vps35, stronger effect = lower value 1.01 | locus YJL164C, strain tpk1, stronger effect = lower value 1.01 | locus YJL166W, strain qcr8, stronger effect = lower value 1.02 | locus YJL168C, strain set2, stronger effect = lower value 1.02 | locus YJL187C, strain SWE1 (second series), stronger effect = lower value 1.03 | locus YJL187C, strain SWE1, stronger effect = lower value 1.02 | locus YJR066W, strain TOR1, stronger effect = lower value 0.959 | locus YKL009W, strain mrt4, stronger effect = lower value 1.02 | locus YKL068W, stronger effect = lower value 1.01 | locus YKL085W, strain MDH1 (second series), stronger effect = lower value 1.01 | locus YKL085W, strain MDH1, stronger effect = lower value 1.01 | locus YKL160W, strain elf1, stronger effect = lower value 1 | locus YKR001C, strain vps1, stronger effect = lower value 1.03 | locus YKR026C, strain gcn3, stronger effect = lower value 1.01 | locus YKR091W, strain srl3, stronger effect = lower value 1 | locus YLL001W, strain dnm1, stronger effect = lower value 1.01 | locus YLL026W, stronger effect = lower value 1.01 | locus YLL041C, strain sdh2, stronger effect = lower value 1.03 | locus YLR027C, strain aat2, stronger effect = lower value 1.01 | locus YLR039C, strain RIC1, stronger effect = lower value 1.06 | locus YLR058C, strain SHM2, stronger effect = lower value 1.04 | locus YLR102C, strain apc9, stronger effect = lower value 1.02 | locus YLR113W, strain HOG1, stronger effect = lower value 0.944 | locus YLR221C, strain rsa3, stronger effect = lower value 1.01 | locus YLR258W, strain gsy2, stronger effect = lower value 1.01 | locus YLR262C, strain YPT6 (second series), stronger effect = lower value 1.03 | locus YLR268W, strain sec22, stronger effect = lower value 1.03 | locus YLR320W, strain mms22, stronger effect = lower value 1.03 | locus YLR330W, strain CHS5, stronger effect = lower value 1.01 | locus YLR342W, strain FKS1, stronger effect = lower value 1.01 | locus YLR357W, strain rsc2, stronger effect = lower value 1.03 | locus YLR370C, strain arc18, stronger effect = lower value 1.01 | locus YLR371W, strain rom2, stronger effect = lower value 1.01 | locus YLR384C, strain iki3, stronger effect = lower value 1.03 | locus YLR418C, strain cdc73, stronger effect = lower value 1.06 | locus YML016C, strain PPZ1, stronger effect = lower value 1 | locus YML032C, strain rad52, stronger effect = lower value 1.03 | locus YML120C, strain ndi1, stronger effect = lower value 1.01 | locus YML124C, strain tub3, stronger effect = lower value 1.02 | locus YMR058W, strain fet3, stronger effect = lower value 1.01 | locus YMR078C, strain ctf18, stronger effect = lower value 1.04 | locus YMR125W, strain sto1, stronger effect = lower value 1.03 | locus YMR129W, stronger effect = lower value 1.01 | locus YMR205C, strain PFK2, stronger effect = lower value 1 | locus YMR223W, strain ubp8, stronger effect = lower value 1.02 | locus YMR231W, strain pep5, stronger effect = lower value 1.01 | locus YMR307W, strain GAS1, stronger effect = lower value 0.945 | locus YNL067W, strain RPL9B, stronger effect = lower value 1.02 | locus YNL071W, strain lat1, stronger effect = lower value 1.01 | locus YNL183C, strain NPR1, stronger effect = lower value 0.963 | locus YNL209W, strain ssb2, stronger effect = lower value 1.02 | locus YNL233W, strain BNI4, stronger effect = lower value 1.02 | locus YNL248C, strain rpa49, stronger effect = lower value 1.03 | locus YNL250W, strain rad50, stronger effect = lower value 1.05 | locus YNL271C, strain bni1, stronger effect = lower value 1.02 | locus YNL298W, strain CLA4, stronger effect = lower value 1.02 | locus YNL307C, strain MCK1, stronger effect = lower value 1.02 | locus YNL322C, strain KRE1 (second series), stronger effect = lower value 1 | locus YNR049C, strain mso1, stronger effect = lower value 1.02 | locus YNR052C, strain pop2, stronger effect = lower value 1.03 | locus YOL006C, strain TOP1, stronger effect = lower value 1.06 | locus YOL012C, strain htz1 0.901 | locus YOL147C, strain pex11, stronger effect = lower value 1.01 | locus YOR001W, strain rrp6, stronger effect = lower value 1.01 | locus YOR061W, strain CKA2, stronger effect = lower value 1.02 | locus YOR069W, strain VPS5, stronger effect = lower value 1.01 | locus YOR070C, strain gyp1, stronger effect = lower value 1.01 | locus YOR080W, strain dia2, stronger effect = lower value 1 | locus YOR083W, strain WHI5, stronger effect = lower value 0.992 | locus YOR106W, strain vam3, stronger effect = lower value 0.992 | locus YOR136W, strain idh2, stronger effect = lower value 1.03 | locus YOR144C, strain elg1, stronger effect = lower value 1.02 | locus YOR184W, strain ser1, stronger effect = lower value 1.05 | locus YOR231W, strain MKK1, stronger effect = lower value 0.958 | locus YOR265W, strain rbl2, stronger effect = lower value 0.991 | locus YOR270C, strain vph1, stronger effect = lower value 1.05 | locus YOR290C, strain snf2, stronger effect = lower value 0.993 | locus YOR316C, strain cot1, stronger effect = lower value 1.02 | locus YPL051W, strain arl3, stronger effect = lower value 0.989 | locus YPL055C, strain LGE1, stronger effect = lower value 1.04 | locus YPL078C, strain atp4, stronger effect = lower value 1.01 | locus YPL106C, strain sse1, stronger effect = lower value 0.995 | locus YPL240C, strain hsp82, stronger effect = lower value 1.01 | locus YPL241C, strain CIN2, stronger effect = lower value 1.01 | locus YPL256C, strain CLN2, stronger effect = lower value 0.977 | locus YPR119W, strain clb2, stronger effect = lower value 1.03 | locus YPR141C, strain kar3, stronger effect = lower value 1.02 | locus YPR163C, strain tif3, stronger effect = lower value 1.03 | locus YPR167C, strain met16, stronger effect = lower value 1.03 | strain wtn01, stronger effect = lower value 1.02
